# Results from PubChem BioAssay AID588651 (The Scripps Research Institute Molecular Screening Center, 2011).
# The source made the active and inactive calls. Cut-off read from the data, not from the text of the source: active = inhibition above about 65%; inactive = the rest.
# Tested on: Fam108b
# Assay: Fam108b inhibitors and proteome off-target selectivity – biochemical, gel-based ABPP, recombinant soluble Fam108b, HTS hits, complex proteome, late-stage follow-up (AID 588651);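 note: Fam108b spiked into mouse brain membrane proteome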
# Conditions: FP-rhodamine labeling in proteome, at 20 µM, stronger effect = higher value
row,SMILES,inhibition
1,O=[N+]([O-])c1ccc(NN=Cc2c[nH]c3ccccc23)c(S(=O)(=O)Nc2ccc(Cl)cc2)c1,0% (inactive)
2,O=C1C(Cl)=C(N2CCC(C(=O)O)CC2)C(=O)c2ccccc21,0% (inactive)
3,Cc1cc(Nc2ccc(Cl)cc2)nc(NCc2ccccc2)n1,0% (inactive)
4,COc1cc2cc(C(=O)NN=Cc3ccccc3Cl)[nH]c2cc1OC,10% (inactive)
5,Oc1ccccc1-c1nc2c3ccccc3c3ccccc3c2[nH]1,0% (inactive)
6,CC1=CC(=O)c2c(O)ccc(O)c2C1=O,50% (inactive)
7,O=C(O)C1Nc2ccc(Br)cc2C2C=CCC12 (centres undefined),0% (inactive)
8,O=C(Nc1ccc(-c2csc(Nc3ccc(Cl)cc3)n2)cc1)c1cccc(C(F)(F)F)c1,95% (active)
9,Cc1ccc(-n2c(O)c(/C=N/Nc3ccc(S(=O)(=O)N4CCOCC4)cc3[N+](=O)[O-])c3ccccc3c2=O)c(C)c1,40% (inactive)
10,CC1CCCCN1S(=O)(=O)c1ccc(C(=O)Nc2ccccc2-c2nc3ccccc3[nH]2)cc1 (centres undefined),50% (inactive)
11,COc1cc2c(cc1NC(=S)Nc1cccc(C(F)(F)F)c1)oc1ccccc12,20% (inactive)
12,COc1ccc(/C=C/C(=O)OCC(=O)Nc2cccc(Oc3ccccc3)c2)c(OC)c1,30% (inactive)
13,Brc1ccc(-c2csc(Nc3nc(-c4ccc(Br)cc4)cs3)n2)cc1,50% (inactive)
14,Nc1cc2nsnc2cc1Br,0% (inactive)
15,Nc1ccc2nc(-c3cccc(-c4nc5ccc(N)cc5[nH]4)c3)[nH]c2c1,30% (inactive)
16,CC1(C)CC(=O)C2=C(C1)c1c(ccc3ccccc13)NC2c1cc([N+](=O)[O-])cc([N+](=O)[O-])c1O (centres undefined),50% (inactive)
17,COc1ccc(/C=C2\SC(=S)N(CC(=O)OCC(=O)Nc3cc(Cl)cc(Cl)c3)C2=O)cc1,0% (inactive)
18,Cc1ccc(S(=O)(=O)N=C2C=C(Sc3ncn[nH]3)C(=O)c3ccccc32)cc1,90% (active)
19,Cc1cccc(N=Cc2nc(-c3ccccc3Br)oc2O)n1,10% (inactive)
